CYP2C19 act – increases human CYP2C19 enzyme activity | 96,000 tested, under 10 active | activation factor at 5 µM | recombinant CYP2C19, luciferin-H EGE luminescence; stronger effect = higher value; 0 = fully inhibited enzyme, 1 = untreated enzyme;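 active = activation factor of at least 2 at 5 µM in the primary screen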;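 note: 0 = wells with 2.5 mM tranylcypromine and 1 = vehicle-only wells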
CYP2C9 act – activators of human CYP2C9. recombinant CYP2C9, luciferin-H conversion, luminescence; stronger effect = higher value; factor 1 = untreated enzyme, 0 = blocked. hit rate 1.4% among 96,000. AID 1024. activation factor at 5 µM. P11712;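 active = activation factor of 2 or more for CYP2C9 at a 5 µM dose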;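 note: 0 = sulfaphenazole-blocked wells and 1 = vehicle-only wells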
Target sequence (P11712 whole entry, looked up): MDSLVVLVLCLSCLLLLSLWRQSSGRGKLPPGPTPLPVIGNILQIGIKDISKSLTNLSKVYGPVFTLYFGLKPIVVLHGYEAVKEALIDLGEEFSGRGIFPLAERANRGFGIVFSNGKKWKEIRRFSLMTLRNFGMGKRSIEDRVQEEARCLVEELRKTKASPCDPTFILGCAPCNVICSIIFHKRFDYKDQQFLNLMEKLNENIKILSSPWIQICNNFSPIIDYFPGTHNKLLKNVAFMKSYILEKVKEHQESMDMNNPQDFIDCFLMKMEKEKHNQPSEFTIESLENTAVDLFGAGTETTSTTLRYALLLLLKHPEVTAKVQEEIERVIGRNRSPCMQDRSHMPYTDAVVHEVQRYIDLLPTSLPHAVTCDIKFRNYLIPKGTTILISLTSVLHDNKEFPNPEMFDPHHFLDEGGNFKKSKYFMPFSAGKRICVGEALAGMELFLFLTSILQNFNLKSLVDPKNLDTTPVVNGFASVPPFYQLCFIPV
CYP2C19 inhib – human CYP2C19 inhibition; CYP2C19 Supersomes, luciferin-H EGE luminescence, 30 min; inhibition, % at 5 µM; hit rate 21% among 96,000;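 active = CYP2C19 inhibition above a set limit at 5 µM in the primary screen, cut at about 50% in these data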;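 note: plate controls were negative control wells for no effect and 2.5 mM tranylcypromine positive control for full effect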
EphB4 antag – antagonists of human EphB4-ephrin-B2 interaction; inhibition, % at 7 µM; P54760; hit rate 0.15% among 97,000; EphB4 LBD / TNYL-RAW-Alexa532 peptide, fluorescence polarization;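 active = inhibition above the screen-wide mean inhibition plus 3 SD, cut at about 15% in these data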;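 note: 0% = DMSO wells and 100% = excess unlabeled TNYL-RAW peptide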
CYP2C9 inh – blocks human cytochrome P450 2C9; P11712; CYP2C9 Supersomes, luciferin-H conversion, luminescence; inhibition, % at 5 µM; hit rate 20% among 96,000;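 active = blocking of liver enzyme CYP2C9 beyond about 50% at 5 µM, limit read from the data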
Starred values were filed as active, the others as inactive; . = no result given. In the library only some 27% were active in any assay of this set; here they are far more common.

SMILES	CYP2C19 act	CYP2C9 act	CYP2C19 inhib	EphB4 antag	CYP2C9 inh
O=C(Cc1cccs1)Nc1ccc(NC(=O)c2ccco2)cc1	0.9	0.3	13	-2	72*
N#Cc1c(C#N)c(-c2ccccc2)n(-c2ccccc2)c1N	1.1	0.9	-7	-1	8
CN(C)S(=O)(=O)c1ccc(NC(=O)Cn2c(-c3ccccc3)noc2=O)cc1	0.2	0	78*	-4	95*
O=C(C1CCN(S(=O)(=O)N2CCC3(CC2)OCCO3)CC1)N1CCc2ccccc2C1	0.2	0.6	76*	0	41
CCCC(=O)Nc1cccc(NC(=O)CN2CCN(c3ccccc3OC)CC2)c1	0.1	0.2	88*	.	77*
COc1ccc(C(=O)N2CC=C(c3ccccc3)CC2)cc1S(=O)(=O)N1CCOCC1	0.1	0.2	86*	-1	81*
COc1cccc(CNC(=O)C2(C)Oc3ccccc3NC2=O)c1 (stereo unspecified)	0.3	0.1	72*	-1	92*
COc1ccc(-c2noc(N3CCC(C(=O)N4CCN(c5ccccn5)CC4)CC3)n2)cc1	0.5	0.6	49	6	38
CCOc1cc(CNc2ccc3c(c2)OCCO3)cc(Br)c1OC	0.1	0.2	94*	-1	84*
COc1ccc(-c2csc(NC(=O)C3CCCCN3S(=O)(=O)c3ccccc3)n2)cc1 (stereo unspecified)	0.6	0.1	39	10	88*
Cc1c(C(=O)N2CCCC2)sc(NC(=O)c2ccco2)c1C#N	.	.	.	6	.
N/C(=N\OC(=O)CCCN1C(=O)c2ccccc2C1=O)c1ccc(Cl)cc1	1	0.9	-3	-6	12
CCCC12CN3CC(CCC)(CN(C1)C3C(O)C(O)C(O)CO)C2=O (stereo unspecified)	1	1	3	-6	4
Cc1cnc(NC(=O)COc2cccc3c2OC(C)(C)C3)s1	0.9	0.8	12	-1	24
COc1ccc(-c2cc(CN3C(=O)c4ccccc4C3=O)on2)cc1	.	.	.	8	.
Cc1c(C(=O)O)sc2nc3n(c(=O)c12)CCC(C)CC3 (stereo unspecified)	.	.	.	-1	.
OC12CCCCC1C(c1ccc3c(c1)OCO3)N(Cc1ccc(F)cc1)CC2 (stereo unspecified)	0.3	0.5	72*	4	45
CCc1ccc(-c2nc(CN3CCCC(C(=O)NCCc4ccc(OC)c(OC)c4)C3)c(C)o2)cc1 (stereo unspecified)	0.8	0.5	18	0	54*
COc1ccccc1NC(=O)CCN1CCN(Cc2ccccc2)CC1	0.8	0.4	24	-7	57*
O=C(CSc1ccc2c(c1)OCCO2)NCc1ccco1	0.5	0.3	55*	-8	70*
O=C(c1ccncc1)c1ccc(N2CCN(C3CC(=O)N(Cc4ccccc4)C3=O)CC2)cc1 (stereo unspecified)	0.1	0.4	86*	2	60*
O=C(CCC1COc2ccccc2O1)NCc1ccccc1 (stereo unspecified)	0.4	0.7	59*	1	32
Cc1cccc(NC(=O)CCN2CC(C)OC(C)C2)c1 (stereo unspecified)	0.3	1	73*	4	2
CCc1nnc(SCC(=O)Nc2ccc3c(c2)OCO3)o1	0.3	0.6	72*	2	45
CCCn1c(C(C)NC(C)=O)nc2ccccc21 (stereo unspecified)	1.2	1.1	-16	.	-14
SMILES	CYP2C19 act	CYP2C9 act	CYP2C19 inhib	EphB4 antag	CYP2C9 inh
COc1ccc(C(=O)Nc2cc(C)cc(C)c2)cc1S(=O)(=O)N1CCOCC1	0.7	1	26	6	2
COc1cccc(C(=O)NCCC2=CCCCC2)c1OC	0	0.7	100*	9	29
COCCOC(=O)c1c(C)nc(SCC(=O)Nc2cccc3ccccc23)c(C#N)c1-c1ccco1	1	0.1	4	-5	94*
CCCC(=O)NC(=S)Nc1ccccc1OC	0.7	0.8	25	0	21
O=S1(=O)N=C2CCCN2C(c2ccc(F)cc2)N1 (stereo unspecified)	1	1.1	-4	-2	-15
COC(=O)CN(c1ccccc1OC)S(=O)(=O)c1ccccc1	0.5	0.6	50	0	38
CCOc1c(OC(C)=O)ccc(/C=C2\N=C(SCC)SC2=O)c1[N+](=O)[O-]	1	0.8	4	2	20
Cc1ccc(SCC(=O)Nc2cccc(-c3nnc(-c4ccco4)o3)c2)cc1	0.8	0.1	23	1	91*
